A selection: hits, their analogues and other compounds. The true share with any hit is near 3.1%.
TSHR antagonist: human thyrotropin receptor antagonism; P16473; TSHR-expressing cells, TSH-stimulated cAMP HTRF, 2 h; stronger effect = lower value; activity change, negative = inhibition, % at 11.5 µM; hit rate 0.2% among 330,000; AID 504810;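 active = activity change below a set negative limit, meaning inhibition stronger than a set level, cut at about -70% in these data; inconclusive = activity change between two set negative limits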
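Cell-based HTRF cAMP assay; TSHR cells + compound, TSH EC80 (4nM final), 2 h, 37 deg C. Lysis with anti-cAMP cryptate and cAMP-d2, 30 min RT, read 665/620 nm.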
PLK1 PBD block: inhibitors of human PLK1 polo-box domain binding; P53350; Plk1 PBD binding of FITC phosphopeptide, fluorescence polarization; Potency, µM, most hits filed as inhibitors; hit rate 2.8% among 360,000; note: series mostly up to about 57 µM; nearly all actives have a fitted effect of over 65% in size
Target sequence (P53350 whole entry, looked up, the tested form may be a part): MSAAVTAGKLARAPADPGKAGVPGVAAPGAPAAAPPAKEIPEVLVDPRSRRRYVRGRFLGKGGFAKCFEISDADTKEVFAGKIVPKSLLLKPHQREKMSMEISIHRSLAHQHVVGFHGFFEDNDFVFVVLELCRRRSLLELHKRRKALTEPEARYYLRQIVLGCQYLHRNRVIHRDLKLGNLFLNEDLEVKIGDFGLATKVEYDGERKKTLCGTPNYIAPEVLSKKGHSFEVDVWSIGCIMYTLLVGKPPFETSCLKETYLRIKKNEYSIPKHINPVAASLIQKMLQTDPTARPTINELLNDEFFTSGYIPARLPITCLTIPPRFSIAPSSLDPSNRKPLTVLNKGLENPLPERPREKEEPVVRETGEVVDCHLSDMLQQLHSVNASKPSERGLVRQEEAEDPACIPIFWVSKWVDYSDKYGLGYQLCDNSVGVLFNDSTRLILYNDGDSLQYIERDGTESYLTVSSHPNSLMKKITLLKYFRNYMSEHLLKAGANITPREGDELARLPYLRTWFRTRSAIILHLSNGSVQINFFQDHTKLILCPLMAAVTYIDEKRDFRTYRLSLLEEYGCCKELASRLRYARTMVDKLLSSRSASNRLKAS
Vif-A3G inh: inhibitors of Vif-APOBEC3G interaction | Q9HC16 | HeLa A3G-eYFP + Vif (tagged APOBEC3G with the HIV-1 protein that degrades it), YFP fluorescence, overnight | Potency, µM (doses to about 46.1 µM), hits mostly inhibitors | hit rate 0.076% among 410,000 | AID 602310; note: nearly all actives have a fitted effect of over 60% in size
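Read-out is eYFP fluorescence (Ex 488/Em 500-530) from Vif-expressing HeLa A3G-eYFP cells; more signal means A3G escaped Vif-mediated degradation. Cells plated overnight, compound pinned in, incubated overnight at 37 deg C.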
VDR inh: inhibitors of human vitamin D receptor | P11473 | VDR-SRC2-3 peptide fluorescence polarization, 2 h | Potency, µM, actives largely listed as inhibitors | hit rate 0.93% among 400,000 | AID 504847
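After 23 nl compound addition and a short centrifugation, plates sat for 2 hours at ambient temperature; polarization of fluorescence then indicated loss of VDR binding to peptide SRC2-3.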
Vif-APOBEC3F blk: blocks the Vif interaction with APOBEC3F | hit rate 0.2% among 390,000 | Potency, µM (top dose mostly 46.1 µM) | AID 602313 | HeLa A3F-eYFP + Vif (tagged APOBEC3F with the HIV-1 protein that degrades it), YFP fluorescence increase; note: nearly all actives have a fitted effect of over 65% in size
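HeLa cells stably expressing Vif plus C-terminally eYFP-tagged A3F were seeded, incubated overnight at 37 deg C, dosed with compound, incubated overnight again at 37 deg C. Yellow fluorescence (Ex 488/Em 500-530) reported blocked Vif-mediated A3F-eYFP degradation.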
Hits are given with their value. Unless noted, calls come from the whole dose curve; as a rule, active = well fitted curve in the direction sought with a large enough effect; inconclusive = small, poorly fitted or top-dose-only effect, or another doubt; inactive = no such curve, though single readings can be large; an effect the other way counts as inactive or inconclusive.

For C/C=C(\C=C\[C@@H](C)C/C=C/CC/C=C/C=C\C[C@@H](OC)/C(C)=C\C=C(C)C)CC(=O)O the results were VDR inh inactive.
`O=c1oc2c(CN3CCCCC3)c(O)ccc2cc1-c1nc2ccccc2[nH]1` gave TSHR antagonist inactive, PLK1 PBD block 26.7µM, Vif-A3G inh inactive, VDR inh inactive and Vif-APOBEC3F blk inactive.
Screening O=c1[nH][nH]c2c1[C@H](c1ccc(F)cc1)O[C@H](CCC(F)(F)F)C2 returned PLK1 PBD block 7.5µM.
COc1cc(NS(=O)(=O)c2ccc(NC(=S)NC(=O)/C=C/c3ccco3)cc2)ncn1 was read as TSHR antagonist inactive, PLK1 PBD block 13µM, Vif-A3G inh inactive, VDR inh inactive and Vif-APOBEC3F blk inactive.
Screening CC(=O)Oc1cccc(/C=C2\C=C(c3ccc(C)cc3)OC2=O)c1 returned TSHR antagonist inactive, PLK1 PBD block 19µM, Vif-A3G inh inactive, VDR inh inconclusive and Vif-APOBEC3F blk inactive.
`CC(C)(C)NC(=O)C(c1cccs1)N(C(=O)c1csnn1)c1cccc(F)c1` (stereo not given) gave TSHR antagonist inactive, PLK1 PBD block inactive, Vif-A3G inh inactive, VDR inh inactive and Vif-APOBEC3F blk inactive.
Screening CCOc1ccc(C(=O)COC(=O)Cc2n[nH]c(=O)c3ccccc23)cc1 returned TSHR antagonist inactive, PLK1 PBD block inactive, Vif-A3G inh 8.91µM, VDR inh inactive and Vif-APOBEC3F blk inactive.
For FC(F)(F)c1ccc2c(c1)N1CCCC1CN2 (stereo not given) the results were TSHR antagonist inactive, PLK1 PBD block 26.7µM, Vif-A3G inh inactive, VDR inh inactive and Vif-APOBEC3F blk inconclusive.
CNC(=O)Cn1nc(-c2ccc(C)cc2)c2ccccc2c1=O was read as TSHR antagonist inactive, PLK1 PBD block 12µM, Vif-A3G inh inactive, VDR inh inconclusive and Vif-APOBEC3F blk inactive.
Screening CC(=O)NC(c1cc(Cl)c2cccnc2c1O)C1CC1 (stereo not given) returned TSHR antagonist inactive, Vif-A3G inh 5µM, VDR inh inactive and Vif-APOBEC3F blk inconclusive.
Screening COc1ccccc1C(=O)NCCC(=O)Nc1ccc(OC(F)(F)F)cc1 returned TSHR antagonist -95, PLK1 PBD block inactive, Vif-A3G inh inactive, VDR inh inactive and Vif-APOBEC3F blk inactive.
Screening COc1ccc(C2/C=C\CN(S(=O)(=O)CC34CCC(CC3=O)C4(C)C)CC(=O)N2Cc2ccc(F)cc2)cc1 (stereo not given) returned Vif-A3G inh inactive and VDR inh inactive.
`COc1cc(OC)c(NC(=O)Cn2c(SCc3ccccc3F)nc3cccnc32)cc1Cl` gave Vif-A3G inh inactive, VDR inh inactive and Vif-APOBEC3F blk inactive.
For CC(CN1CCCCC1)OC(=O)COc1ccc(Cl)cc1 (stereo not given) the results were TSHR antagonist inactive, PLK1 PBD block 24µM, Vif-A3G inh inactive, VDR inh inconclusive and Vif-APOBEC3F blk inactive.
`O=C(Nc1sc2c(c1C(=O)Nc1cccc(Cl)c1)CCCC2)c1cccs1` gave Vif-A3G inh inactive, VDR inh 25µM and Vif-APOBEC3F blk inactive.
`CC(C)(C)n1ncc2c(=O)n(Cc3ccccc3-c3ccccc3)cnc21` gave Vif-A3G inh inactive.
For CC1(CC(=O)Nc2ccccc2)NC(=S)N(c2ccccc2)N1 (stereo not given) the results were TSHR antagonist inactive, PLK1 PBD block 27µM, Vif-A3G inh inactive, VDR inh inactive and Vif-APOBEC3F blk inactive.
For O=C(c1cc(-c2ccc(Cl)cc2)on1)N1CCCCCC1 the results were TSHR antagonist inactive, PLK1 PBD block 26.7µM, Vif-A3G inh inactive, VDR inh inconclusive and Vif-APOBEC3F blk inactive.
CCOC(=O)c1c(NC(=S)Nc2ccccc2)sc2c1CC(C)(C)SC2 was read as TSHR antagonist inactive, PLK1 PBD block inconclusive, Vif-A3G inh inactive, VDR inh inactive and Vif-APOBEC3F blk inactive.
Screening NS(=O)(=O)c1ccc(CCNC(=O)CNS(=O)(=O)c2cccc(Br)c2)cc1 returned TSHR antagonist inactive, PLK1 PBD block 5.32µM, Vif-A3G inh inactive, VDR inh inactive and Vif-APOBEC3F blk inactive.
N#Cc1cc2c(nc1SCc1cccnc1)CCC2 was read as TSHR antagonist inactive, PLK1 PBD block inactive, Vif-A3G inh inactive, VDR inh inactive and Vif-APOBEC3F blk inactive.
`CC(C)(C)OC(=O)NC(Cc1ccccc1)C(O)c1ccco1` (stereo not given) gave Vif-A3G inh inactive and VDR inh inactive.
CC(=O)NC(c1ccco1)c1cc(Br)c2cccnc2c1O (stereo not given) was read as TSHR antagonist inactive.
